Laboratory results as given in PubChem BioAssay AID1159580 (chemical genetic matrix, 2015).
Screen size: about 5,500 compounds; about 2,000 (36%) were called active. Another 18% or so got no clear call; they are omitted. Cut-off read from the data, not from the text of the source: active = normalized growth mostly below about 0.91 (no sharp cut-off); inconclusive = no clear call, values can overlap the other calls; inactive = mostly above about 0.92. This is one part of the list.

Test: chemical genetic growth profiling, strain panel (AID 1159580);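 note: tested at 20 µM; growth read once vehicle control cultures reached saturation at 30 °C; 1 = growth at the plate median or of vehicle wells; lower values mean less growth of the strain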
Settings: S. cerevisiae deletion strains, growth OD

Measured: normalized growth

FC(F)(F)c1ccc(C2Sc3ccccc3N=C3c4ccccc4CC32)cc1 (stereo unspecified)
inactive: locus YAR019C, strain CDC15, active compounds read low 1.01 | locus YBL105C, strain PKC1, active compounds read low 1.03 | locus YBR135W, strain CKS1, active compounds read low 1.01 | locus YBR136W, strain MEC1, active compounds read low 1 | locus YBR160W, strain CDC28, active compounds read low 1.02 | locus YDL017W, strain CDC7, active compounds read low 1.01 | locus YDL028C, strain MPS1, active compounds read low 0.996 | locus YDL101C, strain DUN1, active compounds read low 1 | locus YDL108W, strain KIN28, active compounds read low 0.994 | locus YDL132W, strain cdc53, active compounds read low 1.02 | locus YDL214C, strain PRR2, active compounds read low 1.02 | locus YDR052C, strain DBF4, active compounds read low 1.01 | locus YDR054C, strain cdc34, active compounds read low 1.02 | locus YDR226W, strain ADK1, active compounds read low 0.996 | locus YDR477W, strain SNF1, active compounds read low 1.03 | locus YER123W, strain YCK3, active compounds read low 0.96 | locus YER133W, strain GLC7, active compounds read low 1 | locus YFL009W, strain cdc4, active compounds read low 1.01 | locus YFL029C, strain CAK1, active compounds read low 1 | locus YFR003C, strain YPI1, active compounds read low 1.02 | locus YFR019W, strain FAB1, active compounds read low 0.985 | locus YFR028C, strain CDC14, active compounds read low 1.01 | locus YGR040W, strain KSS1, active compounds read low 1.02 | locus YGR052W, strain FMP48, active compounds read low 1.04 | locus YGR092W, strain DBF2, active compounds read low 0.979 | locus YHR030C, strain SLT2, active compounds read low 0.97 | locus YHR079C, strain IRE1, active compounds read low 1.01 | locus YHR082C, strain KSP1, active compounds read low 1.01 | locus YHR205W, strain SCH9, active compounds read low 0.953 | locus YIL147C, strain SLN1, active compounds read low 1 | locus YJL095W, strain BCK1, active compounds read low 0.985 | locus YJL128C, strain PBS2, active compounds read low 0.973 | locus YJL157C, strain FAR1, active compounds read low 1.02 | locus YJR016C, strain ILV3, active compounds read low 1.02 | locus YJR066W, strain TOR1 (second series), active compounds read low 0.999 | locus YJR066W, strain TOR1, active compounds read low 0.993 | locus YKL048C, strain ELM1, active compounds read low 0.984 | locus YKL067W, strain YNK1, active compounds read low 1 | locus YKL101W, strain HSL1, active compounds read low 1.04 | locus YKL193C, strain SDS22, active compounds read low 1.01 | locus YKL203C, strain TOR2, active compounds read low 1.1 | locus YLR113W, strain HOG1, active compounds read low 0.87 | locus YLR133W, strain CKI1, active compounds read low 0.987 | locus YLR403W, strain SFP1, active compounds read low 0.991 | locus YML070W, strain DAK1, active compounds read low 0.981 | locus YMR001C, strain CDC5, active compounds read low 1.02 | locus YMR205C, strain PFK2 (second series), active compounds read low 0.995 | locus YMR277W, strain FCP1, active compounds read low 1.02 | locus YNL006W, strain LST8, active compounds read low 1 | locus YNL020C, strain ARK1, active compounds read low 1.01 | locus YNL161W, strain CBK1, active compounds read low 1.03 | locus YNL183C, strain NPR1, active compounds read low 0.969 | locus YNL207W, strain RIO2, active compounds read low 1.02 | locus YNL222W, strain SSU72, active compounds read low 1.01 | locus YNL307C, strain MCK1 (second series), active compounds read low 0.937 | locus YOL078W, strain AVO1, active compounds read low 0.998 | locus YOL136C, strain PFK27, active compounds read low 0.993 | locus YOR061W, strain CKA2, active compounds read low 0.993 | locus YOR119C, strain RIO1, active compounds read low 1.02 | locus YOR231W, strain MKK1, active compounds read low 1 | locus YOR329C, strain SCD5, active compounds read low 1.03 | locus YPL031C, strain PHO85, active compounds read low 1.06 | locus YPL153C, strain RAD53, active compounds read low 1.03 | locus YPL204W, strain HRR25, active compounds read low 1.01 | locus YPL209C, strain IPL1, active compounds read low 1.02 | locus YPL256C, strain CLN2, active compounds read low 0.951 | locus YPR025C, strain CCL1, active compounds read low 1.02 | locus YPR106W, strain ISR1, active compounds read low 0.996 | locus YPR111W, strain DBF20, active compounds read low 0.985 | strain NNK1, active compounds read low 1.01 | strain TSCII, active compounds read low 1.02
